Assay outcomes as filed in PubChem BioAssay.
PI5P4Ka inh: qHTS for Inhibitors of phosphatidylinositol 5-phosphate 4-kinase (PI5P4K). Phosphatidylinositol 5-phosphate 4-kinase type-2 alpha (Homo sapiens), P48426. PI5P4Kalpha enzyme, ADP-Glo luminescence, 60 min; hits give low values. max response, %. 1.2% of 330,000 active. AID 652105, 2013; active = max response of -50% or lower; inconclusive = between -30% and -50%; inactive = -30% or higher; also: value at the top dose of about 77 µM
Target sequence (P48426 whole entry, looked up): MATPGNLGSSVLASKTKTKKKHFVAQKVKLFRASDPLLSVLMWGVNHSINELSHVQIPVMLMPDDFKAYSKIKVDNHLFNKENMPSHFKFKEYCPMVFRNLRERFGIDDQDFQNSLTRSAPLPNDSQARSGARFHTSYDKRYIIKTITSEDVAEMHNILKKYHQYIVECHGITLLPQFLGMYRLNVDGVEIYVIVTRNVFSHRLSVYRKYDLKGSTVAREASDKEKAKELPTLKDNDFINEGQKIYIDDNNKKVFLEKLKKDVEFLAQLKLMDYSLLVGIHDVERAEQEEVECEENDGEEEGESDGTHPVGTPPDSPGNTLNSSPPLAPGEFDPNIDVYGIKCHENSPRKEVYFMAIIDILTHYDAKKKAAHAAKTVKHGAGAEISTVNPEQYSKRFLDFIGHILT
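Controls without substrate or without enzyme flank wells where PI5P4Kalpha converts substrate using 5 microM ATP (final). Incubation lasts 60 minutes at room temperature; ADP formed is read by ADP-Glo luminescence.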
BAZ2B block: qHTS Assay for Inhibitors of BAZ2B | AlphaScreen BAZ2B-H3K14Ac peptide displacement | Potency, µM (doses to about 114 µM), usual class: inhibitors | 4.4% of 360,000 active; also: nearly all actives have a fitted effect of over 60% in size
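Inhibition is scored as reduced AlphaScreen emission. The BAZ2B/b-H3(5-23)K14Ac complex (50 nM each) in PBS pH 7.4, 0.01% Tween-20 meets compound (up to 110 uM) for 30 min at RT before bead addition.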
PLK1 PBD block: qHTS for Inhibitors of PLK1-PDB (polo-like kinase 1 - polo-box domain): Primary Screen. 2.8% of 360,000 active. Plk1 PBD binding of FITC phosphopeptide, fluorescence polarization. Potency, µM, actives largely listed as inhibitors. Serine/threonine-protein kinase PLK1 (Homo sapiens), P53350; also: series mostly up to about 57 µM; nearly all actives have a fitted effect of over 65% in size
HP1b binding inh: HTS for Inhibitors of HP1-beta Chromodomain Interactions with Methylated Histone Tails; Chromobox protein homolog 1 (Homo sapiens), P83916; AlphaScreen HP1-beta / biotin-H3K9me3 peptide binding; Potency, µM (doses to about 114 µM), most hits filed as inhibitors; 0.56% of 390,000 active; AID 540317, 2011; also: nearly all actives have a fitted effect of over 70% in size
Target sequence (P83916 whole entry, looked up): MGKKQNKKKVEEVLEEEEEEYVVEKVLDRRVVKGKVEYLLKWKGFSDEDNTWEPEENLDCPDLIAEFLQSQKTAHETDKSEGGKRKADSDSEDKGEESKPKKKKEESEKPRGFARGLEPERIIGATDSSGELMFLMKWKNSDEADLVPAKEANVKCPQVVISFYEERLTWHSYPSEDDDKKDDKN
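HP1-beta protein (50 nM final) preincubated 30 min at room temperature with biotinylated H3(1-18)K9me3 peptide (50 nM) in PBS pH 7.4, 0.01% Tween-20, then compound added for 30 min. AlphaScreen streptavidin donor/nickel chelate acceptor beads (10 ug/mL final), 30 min dark, luminescence read.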
G9a block: qHTS Assay for Inhibitors of Histone Lysine Methyltransferase G9a | Histone-lysine N-methyltransferase EHMT2 (Homo sapiens), Q96KQ7 | G9a H3K9 monomethylation, AlphaScreen, 2 h | Potency, µM (doses to about 102 µM), usual class: inhibitors | 8.8% of 350,000 active | AID 504332, 2011; also: nearly all actives have a fitted effect of over 75% in size
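AlphaScreen read-out: biotin-H3K9 peptide (500 nM) methylation by 20 nM enzyme with 20 uM SAM, 2 h at room temperature after 15 min compound preincubation; anti-monomethyl H3K9 antibody plus donor/acceptor beads, 10 min dark.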
JMJD2A Tudor: qHTS Assay for Inhibitors of JMJD2A-Tudor Domain. Potency, µM (top dose mostly 114 µM), actives largely listed as inhibitors. Lysine-specific demethylase 4A (Homo sapiens), O75164. AlphaScreen JMJD2A-Tudor / H3K4me3 peptide binding. 4.4% of 390,000 active. AID 504339, 2011; also: nearly all actives have a fitted effect of over 50% in size
A number is an active result; 0 = inactive; ? = inconclusive; - = no result given; ! = not confirmed by another sample; [ ] = remark or other dose. Most compounds without a hit are left out; they make up all but 12% or so of the library. Unless noted, calls follow the shape of the dose curve; as a rule, active = well fitted curve in the direction sought with a large enough effect; inconclusive = small, poorly fitted or top-dose-only effect, or another doubt; inactive = no such curve, though single readings can be large; an effect the other way counts as inactive or inconclusive.

SMILES	PI5P4Ka inh	BAZ2B block	PLK1 PBD block	HP1b binding inh	G9a block	JMJD2A Tudor
COC(=O)c1c(NC(=O)CCCOc2ccc(C(C)(C)C)cc2)sc2c1CCC(C)C2 (centres undefined)	-	0	-	0	0	0
CCOc1ccc2c(c1)c(=O)c(C(=O)c1ccccc1)cn2Cc1ccccc1F	-	0	-	0	0	0
O=C1CN(S(=O)(=O)c2ccccc2)CCN1	0	-	0	0	-	0
N=C1c2c(cc(=O)n3c2[nH]c2ccccc23)CN1CCN1CCOCC1	0	-	0	0	35µM	0
Cc1nonc1CC(=O)N1CCCC(C(=O)c2cccc(C(F)(F)F)c2)C1 (centres undefined)	0	0	0	0	0	0
Cc1ccc2c(c1)N(C(=O)CCC(=O)NCc1cccs1)CCO2	-	0	-	0	0	0
CC([NH2+][O-])C(C)(C)NO (centres undefined)	0	?	0	?	17.8µM	22.4µM
CCOCc1nnc(NC(=O)COc2ccc3c(c2)OCO3)s1	?	0	0	0	?	0
CN(C(=O)CSc1nc(-c2ccccc2)c(-c2ccccc2)o1)C1CCS(=O)(=O)C1 (centres undefined)	0	?	29.9µM	?	?	?
CC(=O)N(CCN(C)C)c1nc2cc3c(cc2s1)OCCO3	0	0	0	0	-	0
O=Nc1c(O)ccc2cc(S(=O)(=O)O)ccc12	0	-	0	0	-	2.8µM
Cc1cc(C)n(-c2nc3ccccc3c(=O)n2OCC(N)=O)n1	0	0	0	0	0[12.7 µM]	0
CCOC(=O)c1c(NC(=O)CSc2nnc(-c3ccncc3)n2Cc2ccco2)sc(C(C)=O)c1C	0	-	0	0	-	0
COc1ccc2c(c1)Cc1sc(NC(=O)c3ccco3)nc1-2	0	0	?	0	56.2µM	0
O=C1C(=O)N(C2CCN(C(=O)c3ccccc3Cl)CC2)CCN1Cc1ccc(F)cc1	-	0	-	0	0	0
CC(=O)c1ccc(NC(=O)c2sc(-n3nc(C)c(Cc4ccccc4)c3C)nc2C)cc1	-	0	-	0	0	0
CCOc1cc(C2C(C#N)=C(N)SC(N)=C2C#N)ccc1OCCN1CCOCC1	-	0	27µM	?	2.5µM	45µM
CN(C)c1ccc(-c2n[nH]c(=S)n2-c2ccccc2)cc1	0	0	0	0	1.8µM	7.9µM
CCOC(=O)CSc1nnnn1-c1cccc2ccccc12	0	0	0	0	10µM	0
O=C(NCCCn1ccnc1)/C(=C/c1ccccc1)NC(=O)c1ccccc1	0	?	24µM	0	0[12.7 µM]	45µM
COc1cc(OC)cc(C(=O)Nc2ccc(Nc3ccccc3)cc2)c1	0	25µM	0	0	35µM	?
O=C1OC(c2cccs2)=N/C1=C\c1ccc(-c2ccccc2Cl)o1	-	0	0	?	39.8µM	?
CCCSc1nsc(SCCC)c1C(N)=O	0	0	0	0	40µM	0
CC[C@H](C)[C@H]1CNC(=S)N1CC1CCN(CCC23CC4CC(CC(C4)C2)C3)CC1	0	-	0	0	-	0
CN(C)C(=O)c1ccc(NC(=O)CSc2nnc(-c3cccs3)n2N)cc1	0	0	0	0	0	0
SMILES	PI5P4Ka inh	BAZ2B block	PLK1 PBD block	HP1b binding inh	G9a block	JMJD2A Tudor
Cc1ccccc1-n1c(SCc2csc(Nc3ccccc3)n2)nnc1-c1cccnc1	0	?	0	0	25µM	?
CN1C/C(=C\c2ccc(N3CCOCC3)cc2)C(=O)/C(=C/c2ccc(N3CCOCC3)cc2)C1	0	50µM	0	?	?	?
N#Cc1ccsc1NC(=O)COC(=O)CCS(=O)(=O)c1ccccc1	-56	-	0	0	-	0
Cc1ccccc1NC(=O)CCS(=O)(=O)c1ccc(Br)s1	0	?	0	0	45µM	0
CCCNC(=O)C1CCC(Cn2c(=O)c3sccc3n(CC(=O)Nc3ccccc3C)c2=O)CC1 (centres undefined)	-	0	-	0	0	0
O=S(=O)(Nc1ccc(N2CCCCC2)cc1)c1ccc(F)cc1F	0	?	0	0	45µM	?
O=C(/C(=N/N=C/c1ccc(O)c(O)c1O)c1ccccc1)c1ccccc1	-65.4	31.6µM	7.52µM	?	1.12µM	35.5µM
O=C(O)c1ccc(C(=O)C(=O)c2ccccc2)cc1	0	0	0	0	79µM	0
Cc1c(NC(=O)C(C)OC(=O)c2c3c(nc4ccccc24)CCC3)c(=O)n(-c2ccccc2)n1C (centres undefined)	?	50µM	0	0	50µM	?
CCOC(=O)C1CCCN(C2CC(=O)N(c3ccc(N4C(=O)CC(N5CCCC(C(=O)OCC)C5)C4=O)cc3)C2=O)C1 (centres undefined)	0	50.1µM	0	0	31.6µM	0
CC1COC(=C2C(=O)OCC2C)C1 (centres undefined)	0	-	0	-	-	-
CCCCNC(=O)c1cc2c(C)cc(C)cc2[nH]1	0	0	0	0	50.1µM	0
O=C(O)c1cccc(NC2=C(N3CCOCC3)C(=O)c3ccccc3C2=O)c1	0	?	0	0	2.8µM	0
Cc1ccc(S(=O)(=O)NCCSCc2ccccc2)cc1	0	0	0	0	10µM	0
COC(=O)C1=C(C)N(Cc2ccccc2)C(=NCc2ccc(OC)cc2)N[C@H]1c1cccc(F)c1	0	?	0	0	79µM	?
CCOC(=O)N1CCC(N2CCN(S(=O)(=O)c3ccc(OC)cc3)CC2)CC1	0	0	0	0	?	18µM
COc1ccc(N2CCN(Cc3cc(=O)oc4ccc(C)cc34)CC2)cc1	-	0	0	0	0	0
COc1ccc(Nc2nnc(SCC(=O)N3CCCC3)s2)cc1	0	0	0	0	35µM	0
COc1ccc(/C=C2/SC(=S)N(CCC(=O)O)C2=O)cc1	-	0	0	0	0	0
Cc1ccc(N(Cc2ccco2)C(=O)c2ccc(N3CCCCC3)c([N+](=O)[O-])c2)cc1	0	?	0	?	?	17.8µM
CN1CCN(S(=O)(=O)c2cccc(C#N)c2)C(c2ccccc2)C1 (centres undefined)	0	0	0	0	56.2µM	0
O=C(CNCc1cccs1)Nc1ccc(OC(F)(F)F)cc1	0	28µM	0	28µM	0[2.33 µM]	4µM
COc1ccc(C2NC(c3ccc(OC)cc3)C(c3ccccc3)C(=O)C2c2ccccc2)cc1 (centres undefined)	0	0	0	0	0	0
O=C(Cn1cncn1)N/N=C/c1cccc(Cl)c1	0	0	0	0	0	0
CC(=O)N1CCN(CC(O)COc2ccc(Br)cc2)CC1 (centres undefined)	0	56µM	0	?	8.9µM	18µM
O=C(CCc1nc2ccccc2c(=O)[nH]1)Nc1nnc(SCc2ccccc2)s1	0	0	0	0	0	0
